Experiments:
[1] = target: MAP/microtubule affinity-regulating kinase 3 (Homo sapiens) (UniProt P27448); conditions: at 1 µM;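 further: reported values are averaged percent inhibition of MARK3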
[2] = target: T1, MAP/microtubule affinity-regulating kinase 4 (Homo sapiens) (UniProt Q96L34); conditions: at 0.1 µM
T1 sequence (whole entry): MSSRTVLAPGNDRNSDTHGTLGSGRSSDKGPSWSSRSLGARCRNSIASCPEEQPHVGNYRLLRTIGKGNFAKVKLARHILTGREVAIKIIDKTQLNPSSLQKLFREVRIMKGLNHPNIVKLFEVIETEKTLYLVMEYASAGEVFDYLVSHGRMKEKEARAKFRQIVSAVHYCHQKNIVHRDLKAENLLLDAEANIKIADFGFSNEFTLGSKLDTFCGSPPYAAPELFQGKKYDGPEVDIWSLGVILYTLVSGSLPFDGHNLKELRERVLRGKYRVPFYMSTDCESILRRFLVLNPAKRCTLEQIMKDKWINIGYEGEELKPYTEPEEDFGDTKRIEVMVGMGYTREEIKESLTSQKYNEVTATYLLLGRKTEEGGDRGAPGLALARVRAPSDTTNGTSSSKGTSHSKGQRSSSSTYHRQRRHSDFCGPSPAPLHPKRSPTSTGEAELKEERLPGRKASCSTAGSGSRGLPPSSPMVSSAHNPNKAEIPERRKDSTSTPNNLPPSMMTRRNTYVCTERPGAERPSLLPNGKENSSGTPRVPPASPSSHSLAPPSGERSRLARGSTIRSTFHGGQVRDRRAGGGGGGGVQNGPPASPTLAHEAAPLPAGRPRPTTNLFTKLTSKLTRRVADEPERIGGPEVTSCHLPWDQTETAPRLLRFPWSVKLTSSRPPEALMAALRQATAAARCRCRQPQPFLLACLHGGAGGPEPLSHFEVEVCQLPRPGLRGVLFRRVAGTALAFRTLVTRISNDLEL

[3] = target: T1, MAP/microtubule affinity-regulating kinase 4 (Homo sapiens); conditions: at 1 µM
[4] = target: Maternal embryonic leucine zipper kinase (Homo sapiens) (UniProt Q14680); conditions: at 0.1 µM
Sequence of Maternal embryonic leucine zipper kinase (Homo sapiens) (Q14680 whole entry, looked up): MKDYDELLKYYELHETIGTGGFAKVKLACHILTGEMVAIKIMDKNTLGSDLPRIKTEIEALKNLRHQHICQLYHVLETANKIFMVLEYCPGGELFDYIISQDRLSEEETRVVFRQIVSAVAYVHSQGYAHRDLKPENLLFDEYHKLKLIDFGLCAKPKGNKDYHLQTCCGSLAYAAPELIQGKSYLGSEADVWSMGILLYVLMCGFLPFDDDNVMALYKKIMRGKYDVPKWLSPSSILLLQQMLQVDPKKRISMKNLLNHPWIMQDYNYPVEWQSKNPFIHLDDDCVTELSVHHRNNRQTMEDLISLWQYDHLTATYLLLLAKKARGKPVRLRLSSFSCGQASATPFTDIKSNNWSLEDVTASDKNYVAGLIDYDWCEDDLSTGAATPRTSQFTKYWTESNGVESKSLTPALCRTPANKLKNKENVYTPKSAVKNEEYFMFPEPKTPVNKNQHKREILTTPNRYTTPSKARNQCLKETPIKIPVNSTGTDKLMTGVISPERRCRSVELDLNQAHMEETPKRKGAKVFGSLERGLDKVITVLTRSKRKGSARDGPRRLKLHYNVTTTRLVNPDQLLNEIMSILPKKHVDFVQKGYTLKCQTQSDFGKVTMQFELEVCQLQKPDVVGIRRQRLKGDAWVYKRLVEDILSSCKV

[5] = target: Maternal embryonic leucine zipper kinase (Homo sapiens) (UniProt Q14680); conditions: at 1 µM
[6] = target: MAP kinase-interacting serine/threonine-protein kinase 1 (Homo sapiens) (UniProt Q9BUB5); conditions: at 0.1 µM
Sequence of MAP kinase-interacting serine/threonine-protein kinase 1 (Homo sapiens) (Q9BUB5 whole entry, looked up): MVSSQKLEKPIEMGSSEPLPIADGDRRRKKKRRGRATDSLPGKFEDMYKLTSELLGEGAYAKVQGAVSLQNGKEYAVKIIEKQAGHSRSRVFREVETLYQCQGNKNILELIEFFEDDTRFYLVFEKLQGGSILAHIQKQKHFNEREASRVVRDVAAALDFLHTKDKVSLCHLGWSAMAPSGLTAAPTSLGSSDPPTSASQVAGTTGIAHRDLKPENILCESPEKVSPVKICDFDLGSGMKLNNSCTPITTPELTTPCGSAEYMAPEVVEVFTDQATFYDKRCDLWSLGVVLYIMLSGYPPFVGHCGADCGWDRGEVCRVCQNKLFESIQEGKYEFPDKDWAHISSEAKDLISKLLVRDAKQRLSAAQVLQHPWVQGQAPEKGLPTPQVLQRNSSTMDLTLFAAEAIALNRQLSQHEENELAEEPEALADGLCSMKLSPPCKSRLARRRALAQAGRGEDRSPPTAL

[7] = target: MAP kinase-interacting serine/threonine-protein kinase 1 (Homo sapiens) (UniProt Q9BUB5); conditions: at 1 µM
[8] = target: MAP kinase-interacting serine/threonine-protein kinase 2 (Homo sapiens) (UniProt Q9HBH9); conditions: at 0.1 µM
Sequence of MAP kinase-interacting serine/threonine-protein kinase 2 (Homo sapiens) (Q9HBH9 whole entry, looked up): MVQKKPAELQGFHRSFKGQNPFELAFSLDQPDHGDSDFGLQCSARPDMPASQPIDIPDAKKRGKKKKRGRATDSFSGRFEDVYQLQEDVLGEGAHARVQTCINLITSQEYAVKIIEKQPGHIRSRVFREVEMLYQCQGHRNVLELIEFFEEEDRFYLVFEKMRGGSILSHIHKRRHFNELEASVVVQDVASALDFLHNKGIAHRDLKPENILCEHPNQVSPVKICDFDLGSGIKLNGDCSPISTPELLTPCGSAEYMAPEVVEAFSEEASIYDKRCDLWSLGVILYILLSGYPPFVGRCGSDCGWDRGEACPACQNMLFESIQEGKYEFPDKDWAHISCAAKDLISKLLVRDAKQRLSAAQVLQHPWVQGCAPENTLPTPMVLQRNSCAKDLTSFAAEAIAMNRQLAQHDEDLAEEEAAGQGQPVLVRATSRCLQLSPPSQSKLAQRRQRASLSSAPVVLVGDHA

[9] = target: MAP kinase-interacting serine/threonine-protein kinase 2 (Homo sapiens) (UniProt Q9HBH9); conditions: at 1 µM
[10] = target: Serine/threonine-protein kinase MARK2 (Homo sapiens) (UniProt Q7KZI7); conditions: at 0.1 µM
Sequence of Serine/threonine-protein kinase MARK2 (Homo sapiens) (Q7KZI7 whole entry, the tested form may be a part): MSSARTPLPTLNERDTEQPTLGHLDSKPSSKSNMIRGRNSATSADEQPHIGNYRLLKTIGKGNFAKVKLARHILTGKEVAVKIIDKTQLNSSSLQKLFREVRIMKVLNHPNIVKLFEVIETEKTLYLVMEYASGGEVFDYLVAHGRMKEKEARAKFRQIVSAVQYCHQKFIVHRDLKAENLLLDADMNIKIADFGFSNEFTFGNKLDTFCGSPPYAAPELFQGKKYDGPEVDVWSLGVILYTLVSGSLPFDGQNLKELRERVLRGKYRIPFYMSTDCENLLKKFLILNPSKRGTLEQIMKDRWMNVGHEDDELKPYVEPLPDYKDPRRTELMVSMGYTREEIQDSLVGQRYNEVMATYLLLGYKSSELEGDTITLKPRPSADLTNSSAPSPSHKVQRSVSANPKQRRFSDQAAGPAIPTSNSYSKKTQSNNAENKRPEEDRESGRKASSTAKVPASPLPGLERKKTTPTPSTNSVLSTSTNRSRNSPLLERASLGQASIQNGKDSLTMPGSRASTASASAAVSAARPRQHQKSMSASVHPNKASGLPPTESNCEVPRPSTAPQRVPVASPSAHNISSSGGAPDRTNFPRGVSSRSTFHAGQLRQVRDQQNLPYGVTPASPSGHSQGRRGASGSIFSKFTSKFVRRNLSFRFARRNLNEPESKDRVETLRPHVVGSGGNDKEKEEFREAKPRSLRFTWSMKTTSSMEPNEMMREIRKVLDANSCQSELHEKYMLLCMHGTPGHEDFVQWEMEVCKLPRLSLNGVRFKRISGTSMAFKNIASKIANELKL

[11] = target: Serine/threonine-protein kinase MARK2 (Homo sapiens) (UniProt Q7KZI7); conditions: at 1 µM
[12] = target: PAS domain-containing serine/threonine-protein kinase (Homo sapiens) (UniProt Q96RG2); conditions: at 0.1 µM
Sequence of PAS domain-containing serine/threonine-protein kinase (Homo sapiens) (Q96RG2 whole entry, the tested form may be a part, canonical isoform): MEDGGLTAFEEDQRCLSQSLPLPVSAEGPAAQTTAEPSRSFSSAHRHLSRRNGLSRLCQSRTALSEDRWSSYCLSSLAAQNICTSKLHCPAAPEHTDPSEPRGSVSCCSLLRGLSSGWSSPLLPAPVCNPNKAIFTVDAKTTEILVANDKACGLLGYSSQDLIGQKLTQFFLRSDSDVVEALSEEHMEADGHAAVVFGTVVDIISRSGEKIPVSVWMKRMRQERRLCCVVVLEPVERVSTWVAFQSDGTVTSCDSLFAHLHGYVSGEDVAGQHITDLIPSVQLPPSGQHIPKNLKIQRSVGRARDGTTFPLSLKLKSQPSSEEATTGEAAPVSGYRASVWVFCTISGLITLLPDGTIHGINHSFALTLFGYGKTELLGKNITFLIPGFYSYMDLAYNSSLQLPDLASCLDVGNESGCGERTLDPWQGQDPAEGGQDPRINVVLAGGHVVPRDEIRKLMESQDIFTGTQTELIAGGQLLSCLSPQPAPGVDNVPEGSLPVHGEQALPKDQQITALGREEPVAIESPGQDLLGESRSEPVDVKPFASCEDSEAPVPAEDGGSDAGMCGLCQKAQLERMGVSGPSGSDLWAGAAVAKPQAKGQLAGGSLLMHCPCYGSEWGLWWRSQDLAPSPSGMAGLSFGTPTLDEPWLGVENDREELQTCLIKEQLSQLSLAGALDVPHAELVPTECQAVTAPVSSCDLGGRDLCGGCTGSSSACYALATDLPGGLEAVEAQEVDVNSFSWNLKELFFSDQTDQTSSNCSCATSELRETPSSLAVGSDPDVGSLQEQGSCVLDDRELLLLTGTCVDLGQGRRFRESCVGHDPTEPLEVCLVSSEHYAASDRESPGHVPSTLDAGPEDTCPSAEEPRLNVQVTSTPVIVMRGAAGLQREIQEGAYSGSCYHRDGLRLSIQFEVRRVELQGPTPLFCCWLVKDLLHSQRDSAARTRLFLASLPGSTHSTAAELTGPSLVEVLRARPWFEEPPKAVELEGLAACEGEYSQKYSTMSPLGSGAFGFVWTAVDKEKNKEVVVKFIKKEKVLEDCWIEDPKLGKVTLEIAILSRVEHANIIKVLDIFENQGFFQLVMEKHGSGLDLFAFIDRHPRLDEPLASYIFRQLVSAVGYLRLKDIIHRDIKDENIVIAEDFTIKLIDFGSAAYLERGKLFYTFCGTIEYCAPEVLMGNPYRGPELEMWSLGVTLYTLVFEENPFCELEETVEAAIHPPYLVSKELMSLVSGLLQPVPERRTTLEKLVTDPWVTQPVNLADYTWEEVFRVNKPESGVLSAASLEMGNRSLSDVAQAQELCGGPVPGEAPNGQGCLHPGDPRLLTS

[13] = target: PAS domain-containing serine/threonine-protein kinase (Homo sapiens) (UniProt Q96RG2); conditions: at 1 µM
[14] = target: Phosphorylase b kinase gamma catalytic chain, skeletal muscle/heart isoform (Homo sapiens) (UniProt Q16816); conditions: at 0.1 µM
Sequence of Phosphorylase b kinase gamma catalytic chain, skeletal muscle/heart isoform (Homo sapiens) (Q16816 whole entry, looked up, canonical isoform): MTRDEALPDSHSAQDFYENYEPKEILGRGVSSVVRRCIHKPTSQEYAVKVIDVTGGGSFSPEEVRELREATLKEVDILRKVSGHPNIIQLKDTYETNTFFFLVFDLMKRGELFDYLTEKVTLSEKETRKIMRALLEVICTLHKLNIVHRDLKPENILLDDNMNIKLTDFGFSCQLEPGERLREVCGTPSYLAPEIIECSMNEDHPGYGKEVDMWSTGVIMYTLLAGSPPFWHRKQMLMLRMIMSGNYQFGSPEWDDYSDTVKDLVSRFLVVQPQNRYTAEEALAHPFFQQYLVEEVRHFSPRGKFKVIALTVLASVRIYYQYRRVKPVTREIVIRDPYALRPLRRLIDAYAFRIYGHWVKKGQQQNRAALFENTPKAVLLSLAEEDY

[15] = target: Phosphorylase b kinase gamma catalytic chain, skeletal muscle/heart isoform (Homo sapiens) (UniProt Q16816); conditions: at 1 µM
[16] = target: T2, Phosphorylase b kinase gamma catalytic chain, liver/testis isoform (Homo sapiens) (UniProt P15735); conditions: at 0.1 µM
T2 sequence (whole entry): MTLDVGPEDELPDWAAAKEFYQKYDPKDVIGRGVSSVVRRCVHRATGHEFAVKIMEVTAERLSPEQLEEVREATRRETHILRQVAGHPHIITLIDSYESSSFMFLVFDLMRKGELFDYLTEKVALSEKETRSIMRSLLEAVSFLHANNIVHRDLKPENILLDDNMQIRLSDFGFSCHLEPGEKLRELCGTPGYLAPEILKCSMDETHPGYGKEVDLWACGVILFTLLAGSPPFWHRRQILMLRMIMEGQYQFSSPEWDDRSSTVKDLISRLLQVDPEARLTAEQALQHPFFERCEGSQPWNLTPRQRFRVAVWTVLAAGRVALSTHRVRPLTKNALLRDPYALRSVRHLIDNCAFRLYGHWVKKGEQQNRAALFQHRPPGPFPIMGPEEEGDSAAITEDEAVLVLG

[17] = target: T2, Phosphorylase b kinase gamma catalytic chain, liver/testis isoform (Homo sapiens); conditions: at 1 µM
[18] = target: Serine/threonine-protein kinase pim-1 (Homo sapiens) (UniProt P11309); conditions: at 0.1 µM
Sequence of Serine/threonine-protein kinase pim-1 (Homo sapiens) (P11309 whole entry, looked up): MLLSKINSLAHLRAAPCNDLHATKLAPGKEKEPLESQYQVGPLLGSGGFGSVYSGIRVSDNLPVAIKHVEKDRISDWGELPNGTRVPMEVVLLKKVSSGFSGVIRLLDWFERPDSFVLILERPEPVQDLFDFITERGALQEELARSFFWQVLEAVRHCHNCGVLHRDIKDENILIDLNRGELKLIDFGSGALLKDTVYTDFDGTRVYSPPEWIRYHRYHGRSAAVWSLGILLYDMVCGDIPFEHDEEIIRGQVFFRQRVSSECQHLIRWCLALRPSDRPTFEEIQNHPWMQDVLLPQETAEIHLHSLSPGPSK

[19] = target: Serine/threonine-protein kinase pim-1 (Homo sapiens) (UniProt P11309); conditions: at 1 µM
[20] = target: Serine/threonine-protein kinase pim-2 (Homo sapiens) (UniProt Q9P1W9); conditions: at 0.1 µM;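 further: reported value is the mean percent inhibition of PIM2, measured in the GSK PKIS kinase inhibitor set screen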
Sequence of Serine/threonine-protein kinase pim-2 (Homo sapiens) (Q9P1W9 whole entry, looked up): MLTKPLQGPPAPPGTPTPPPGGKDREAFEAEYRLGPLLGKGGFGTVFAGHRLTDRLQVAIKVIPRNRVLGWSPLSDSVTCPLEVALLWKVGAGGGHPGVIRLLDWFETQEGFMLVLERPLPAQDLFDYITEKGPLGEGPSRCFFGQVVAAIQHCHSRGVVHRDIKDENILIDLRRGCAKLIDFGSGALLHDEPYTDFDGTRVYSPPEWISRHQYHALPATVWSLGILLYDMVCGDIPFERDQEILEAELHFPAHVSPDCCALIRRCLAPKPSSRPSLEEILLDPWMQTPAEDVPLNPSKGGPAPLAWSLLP

SMILES	inhibition [1] [%]	inhibition [2] [%]	inhibition [3] [%]	inhibition [4] [%]	inhibition [5] [%]	inhibition [6] [%]	inhibition [7] [%]	inhibition [8] [%]	inhibition [9] [%]	inhibition [10] [%]	inhibition [11] [%]	inhibition [12] [%]	inhibition [13] [%]	inhibition [14] [%]	inhibition [15] [%]	inhibition [16] [%]	inhibition [17] [%]	inhibition [18] [%]	inhibition [19] [%]	inhibition [20] [%]
Fc1ccc(-c2cc(-c3c[nH]nc3-c3ccccn3)ccn2)cc1	0.81	1.12	1.84	0.52	7.4	4.46	10.4	2.83	6.06	-3.26	-2.56	-0.42	0.53	5.71	9.03	5.07	8.42	-0.17	0.76	0.19
COc1ccc(-c2nn3ncccc3c2-c2ccnc(Nc3ccc4c(c3)OCCO4)n2)cc1	1.83	1.34	0.93	-1.54	2.58	0.71	0.14	-0.13	1.25	-1.35	-0.07	1.07	0.37	2.6	6.21	0.91	0.83	0.46	-0.36	0.54
CNC(=O)c1cccc(C#Cc2cncnc2Nc2ccc(OCc3cccc(F)c3)c(Cl)c2)c1	23.2	-0.97	0.31	-3.3	-0.86	3.12	26.2	1.92	13.1	-2.05	-2.06	0.44	0.79	-2.47	2.19	2.39	3.44	0.55	0.54	0.37
CC(=O)Nc1cccc(C#Cc2cncnc2Nc2ccc(OCc3cccc(F)c3)c(Cl)c2)c1	4.64	0.9	0.69	1.32	1.11	2.02	15.4	1.16	6.2	-0.32	0.33	1.37	-0.46	0.65	1.71	3.82	1.55	1.32	0.75	0.84
c1ccc(-c2nc3n(c2-c2ccc4c(c2)OCO4)CCC3)nc1	4.15	1.03	2.7	2.58	4.77	1.71	3.75	0.98	-0.19	2.71	1.22	-5.85	-0.24	3.66	2.79	1.19	0.01	0.37	0.72	-0.34
CCc1nn2ncccc2c1-c1ccnc(NC2CC2)n1	3.36	2.15	2.34	2.14	5.08	5.42	17.9	2.69	8.83	1.31	1.56	1.03	0.63	1.42	2.68	2.15	3.73	0.19	1.72	0.29
COc1ccc(CNC(=O)c2ccc(-c3cc(-c4nnc(C)o4)ccc3C)cc2)cc1	0.99	2.25	1.91	0.76	1.99	4.23	9.25	4.37	8.59	1.99	0.82	2.29	8.41	3.84	6.56	3.12	9.31	1.62	1.96	2.9
CN1CCC(n2cnc(-c3ccc(F)cc3)c2-c2ccnc(Nc3ccccc3)n2)CC1	2.89	0.39	0.51	1.63	3.22	1.8	11.4	1.79	4.18	0.89	-0.33	-0.38	2.19	3.44	4.79	3.49	2.68	0.38	2.62	-0.56
